Laboratory results taken from PubChem BioAssay AID1159580 (chemical genetic matrix, 2015).
Values joined by “and” are separate entries in the source; they are usually repeats but may differ in a detail not shown here. Identical values can stand only once. Screen size: about 5,500 compounds; about 2,000 (36%) were called active. Not shown: some 18% with an inconclusive outcome. Cut-off read from the data, not from the text of the source: active = normalized growth mostly below about 0.91 (no sharp cut-off); inconclusive = no clear call, values can overlap the other calls; inactive = mostly above about 0.92. This is one part of the list. Some compounds were tested as several samples or in several runs, with calls that do not always agree.

Test: chemical genetic growth profiling, strain panel (AID 1159580);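 note: tested at 20 µM; growth read once vehicle control cultures reached saturation at 30 °C; 1 = growth at the plate median or of vehicle wells; lower values mean less growth of the strain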
Conditions: growth OD

Measured: normalized growth

CN1CCN(CCCN2c3ccccc3Sc3ccc(C(F)(F)F)cc32)CC1
0.122 (active) and 1 (inactive): S. cerevisiae deletion strains, locus YMR263W, strain SAP30, stronger effect = lower value
active: S. cerevisiae deletion strains, locus YJR075W, strain HOC1, stronger effect = lower value 0.0765 and 0.787 | S. cerevisiae deletion strains, locus YKL009W, strain mrt4, stronger effect = lower value 0.875 | S. cerevisiae deletion strains, locus YKL160W, strain elf1, stronger effect = lower value 0.0849 | S. cerevisiae deletion strains, locus YKL190W, strain CNB1, stronger effect = lower value 0.0505 | S. cerevisiae deletion strains, locus YKR001C, strain vps1, stronger effect = lower value 0.0668 | S. cerevisiae deletion strains, locus YKR026C, strain gcn3, stronger effect = lower value 0.0825 | S. cerevisiae deletion strains, locus YKR091W, strain srl3, stronger effect = lower value 0.073 | S. cerevisiae deletion strains, locus YLL001W, strain dnm1, stronger effect = lower value 0.0784 | S. cerevisiae deletion strains, locus YLL026W, stronger effect = lower value 0.0619 | S. cerevisiae deletion strains, locus YLL041C, strain sdh2, stronger effect = lower value 0.0714 | S. cerevisiae deletion strains, locus YLR027C, strain aat2, stronger effect = lower value 0.0651 | S. cerevisiae deletion strains, locus YLR039C, strain RIC1, stronger effect = lower value 0.105 | S. cerevisiae deletion strains, locus YLR058C, strain SHM2, stronger effect = lower value 0.0587 | S. cerevisiae deletion strains, locus YLR102C, strain apc9, stronger effect = lower value 0.0738 | S. cerevisiae deletion strains, locus YLR221C, strain rsa3, stronger effect = lower value 0.0717 | S. cerevisiae deletion strains, locus YLR258W, strain gsy2, stronger effect = lower value 0.0705 | S. cerevisiae deletion strains, locus YLR262C, strain YPT6 (second series), stronger effect = lower value 0.0947 | S. cerevisiae deletion strains, locus YLR262C, strain YPT6, stronger effect = lower value 0.129 | S. cerevisiae deletion strains, locus YLR268W, strain sec22, stronger effect = lower value 0.0809 | S. cerevisiae deletion strains, locus YLR320W, strain mms22, stronger effect = lower value 0.0931 | S. cerevisiae deletion strains, locus YLR330W, strain CHS5, stronger effect = lower value 0.0585 | S. cerevisiae deletion strains, locus YLR342W, strain FKS1 (second series), stronger effect = lower value 0.0849 | S. cerevisiae deletion strains, locus YLR342W, strain FKS1, stronger effect = lower value 0.0733 | S. cerevisiae deletion strains, locus YLR357W, strain rsc2, stronger effect = lower value 0.148 | S. cerevisiae deletion strains, locus YLR370C, strain arc18, stronger effect = lower value 0.0604 | S. cerevisiae deletion strains, locus YLR371W, strain rom2, stronger effect = lower value 0.0675 | S. cerevisiae deletion strains, locus YLR384C, strain iki3, stronger effect = lower value 0.0666 | S. cerevisiae deletion strains, locus YLR418C, strain cdc73, stronger effect = lower value 0.125 | S. cerevisiae deletion strains, locus YML016C, strain PPZ1, stronger effect = lower value 0.0583 | S. cerevisiae deletion strains, locus YML032C, strain rad52, stronger effect = lower value 0.0831 | S. cerevisiae deletion strains, locus YML120C, strain ndi1, stronger effect = lower value 0.0683 | S. cerevisiae deletion strains, locus YML124C, strain tub3, stronger effect = lower value 0.0843 | S. cerevisiae deletion strains, locus YMR058W, strain fet3, stronger effect = lower value 0.0611 | S. cerevisiae deletion strains, locus YMR078C, strain ctf18, stronger effect = lower value 0.239 | S. cerevisiae deletion strains, locus YMR125W, strain sto1, stronger effect = lower value 0.0897 | S. cerevisiae deletion strains, locus YMR129W, stronger effect = lower value 0.061 | S. cerevisiae deletion strains, locus YMR205C, strain PFK2, stronger effect = lower value 0.199 | S. cerevisiae deletion strains, locus YMR223W, strain ubp8, stronger effect = lower value 0.0945 | S. cerevisiae deletion strains, locus YMR231W, strain pep5, stronger effect = lower value 0.0666 | S. cerevisiae deletion strains, locus YMR307W, strain GAS1, stronger effect = lower value 0.122 and 0.848 | S. cerevisiae deletion strains, locus YNL067W, strain RPL9B, stronger effect = lower value 0.0685 | S. cerevisiae deletion strains, locus YNL071W, strain lat1, stronger effect = lower value 0.0775 | S. cerevisiae deletion strains, locus YNL128W, strain TEP1, stronger effect = lower value 0.0773 | S. cerevisiae deletion strains, locus YNL153C, strain GIM3, stronger effect = lower value 0.0603 and 0.583 | S. cerevisiae deletion strains, locus YNL175C, strain NOP13, stronger effect = lower value 1.15 [resistant] | S. cerevisiae deletion strains, locus YNL209W, strain ssb2, stronger effect = lower value 0.0693 | S. cerevisiae deletion strains, locus YNL224C, strain SQS1, stronger effect = lower value 1.11 [resistant] | S. cerevisiae deletion strains, locus YNL233W, strain BNI4, stronger effect = lower value 0.0609 | S. cerevisiae deletion strains, locus YNL248C, strain rpa49, stronger effect = lower value 0.102 | S. cerevisiae deletion strains, locus YNL307C, strain MCK1, stronger effect = lower value 0.0726 | S. cerevisiae deletion strains, locus YNL322C, strain KRE1, stronger effect = lower value 0.0571 | S. cerevisiae deletion strains, locus YNR049C, strain mso1, stronger effect = lower value 0.0676 | S. cerevisiae deletion strains, locus YNR052C, strain pop2, stronger effect = lower value 0.0713 | S. cerevisiae deletion strains, locus YOL006C, strain TOP1, stronger effect = lower value 0.119 | S. cerevisiae deletion strains, locus YOL012C, strain htz1 0.176 | S. cerevisiae deletion strains, locus YOL147C, strain pex11, stronger effect = lower value 0.0736 | S. cerevisiae deletion strains, locus YOR001W, strain rrp6, stronger effect = lower value 0.0923 | S. cerevisiae deletion strains, locus YOR061W, strain CKA2, stronger effect = lower value 0.0554 | S. cerevisiae deletion strains, locus YOR069W, strain VPS5, stronger effect = lower value 0.112 | S. cerevisiae deletion strains, locus YOR070C, strain gyp1, stronger effect = lower value 0.0657 | S. cerevisiae deletion strains, locus YOR080W, strain dia2, stronger effect = lower value 0.0771 | S. cerevisiae deletion strains, locus YOR083W, strain WHI5 (second series), stronger effect = lower value 0.748 | S. cerevisiae deletion strains, locus YOR083W, strain WHI5, stronger effect = lower value 0.0778 | S. cerevisiae deletion strains, locus YOR106W, strain vam3, stronger effect = lower value 0.0723 | S. cerevisiae deletion strains, locus YOR136W, strain idh2, stronger effect = lower value 0.0795 | S. cerevisiae deletion strains, locus YOR144C, strain elg1, stronger effect = lower value 0.0731 | S. cerevisiae deletion strains, locus YOR184W, strain ser1, stronger effect = lower value 0.0849 | S. cerevisiae deletion strains, locus YOR265W, strain rbl2, stronger effect = lower value 0.0652 | S. cerevisiae deletion strains, locus YOR270C, strain vph1, stronger effect = lower value 0.136 | S. cerevisiae deletion strains, locus YOR290C, strain snf2, stronger effect = lower value 0.0834 | S. cerevisiae deletion strains, locus YOR316C, strain cot1, stronger effect = lower value 0.0693 | S. cerevisiae deletion strains, locus YPL051W, strain arl3, stronger effect = lower value 0.12 | S. cerevisiae deletion strains, locus YPL055C, strain LGE1, stronger effect = lower value 0.072 and 0.65 | S. cerevisiae deletion strains, locus YPL078C, strain atp4, stronger effect = lower value 0.161 | S. cerevisiae deletion strains, locus YPL106C, strain sse1, stronger effect = lower value 0.104 | S. cerevisiae deletion strains, locus YPL240C, strain hsp82, stronger effect = lower value 0.0671 | S. cerevisiae deletion strains, locus YPL241C, strain CIN2, stronger effect = lower value 0.0575 | S. cerevisiae deletion strains, locus YPR119W, strain clb2, stronger effect = lower value 0.079 | S. cerevisiae deletion strains, locus YPR163C, strain tif3, stronger effect = lower value 0.0727 | S. cerevisiae deletion strains, locus YPR167C, strain met16, stronger effect = lower value 0.0761 | S. cerevisiae deletion strains, strain wtn01, stronger effect = lower value 0.073 | S. cerevisiae strains, strain wild type, stronger effect = lower value 0.0552
inactive: S. cerevisiae deletion strains, locus YKL068W, stronger effect = lower value 0.984 | S. cerevisiae deletion strains, locus YKL085W, strain MDH1 (second series), stronger effect = lower value 0.957 | S. cerevisiae deletion strains, locus YKL085W, strain MDH1, stronger effect = lower value 0.957 | S. cerevisiae deletion strains, locus YLR113W, strain HOG1, stronger effect = lower value 0.941 | S. cerevisiae deletion strains, locus YNL183C, strain NPR1, stronger effect = lower value 0.91 | S. cerevisiae deletion strains, locus YNL197C, strain WHI3, stronger effect = lower value 1.08 | S. cerevisiae deletion strains, locus YNL250W, strain rad50, stronger effect = lower value 0.968 | S. cerevisiae deletion strains, locus YNL271C, strain bni1, stronger effect = lower value 0.982 | S. cerevisiae deletion strains, locus YNL298W, strain CLA4, stronger effect = lower value 0.938 | S. cerevisiae deletion strains, locus YNL322C, strain KRE1 (second series), stronger effect = lower value 0.978 | S. cerevisiae deletion strains, locus YOR231W, strain MKK1, stronger effect = lower value 0.939 | S. cerevisiae deletion strains, locus YPL256C, strain CLN2, stronger effect = lower value 0.914 | S. cerevisiae deletion strains, locus YPR141C, strain kar3, stronger effect = lower value 0.98
